Test results taken from PubChem BioAssay AID504332 (National Center for Advancing Translational Sciences (NCATS), 2011).
Screen size: about 350,000 compounds; about 31,000 (8.9%) were called active. Another 15% or so got no clear call; they are omitted. Shown is part of a subset that was picked to be rich in actives. Entries that show only a call come without a potency. Unmarked numbers belong to inactive results. Calls come from the whole dose curve; as a rule, active = well fitted inhibition curve with a large enough effect; inconclusive = small, poorly fitted or top-dose-only effect; inactive = no such curve, though single readings can be large or run the other way.
Note: nearly all actives have a fitted effect of over 75% in size.
Potency is the fitted concentration of half-maximal effect.

Each molecule was assayed against Histone-lysine N-methyltransferase EHMT2 (Homo sapiens) (UniProt Q96KQ7) (assay: qHTS Assay for Inhibitors of Histone Lysine Methyltransferase G9a). Conditions: G9a H3K9 monomethylation, AlphaScreen, 2 h; series mostly up to 59 µM.
Sequence of Histone-lysine N-methyltransferase EHMT2 (Homo sapiens) (Q96KQ7 913-1193 limits assumed): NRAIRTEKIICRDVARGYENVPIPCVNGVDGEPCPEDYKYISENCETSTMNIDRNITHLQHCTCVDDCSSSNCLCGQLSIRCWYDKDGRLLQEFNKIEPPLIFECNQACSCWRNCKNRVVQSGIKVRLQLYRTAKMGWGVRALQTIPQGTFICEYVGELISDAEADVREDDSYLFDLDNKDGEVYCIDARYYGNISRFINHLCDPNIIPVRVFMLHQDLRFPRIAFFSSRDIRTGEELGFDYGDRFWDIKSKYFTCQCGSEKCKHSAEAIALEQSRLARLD
Summary of the method: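 Readings reflect AlphaScreen signal from monomethyl-H3K9 antibody detection. HMT at 20 nM; substrate b-H3K9 500 nM; cofactor SAM 20 uM; 2 h RT reaction; compounds tested as titrations in qHTS with 15 min preincubation.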
CC(=O)N/C(=C\c1ccccc1)C(=O)OC(C)C(=O)N(C)c1ccccc1 (stereo unspecified) was tested, and the Potency was “inactive”.
In the case of Cc1ccc(F)cc1NC(=O)CCSc1nc(-c2ccco2)cc(C(F)(F)F)n1, the Potency is reported as “inactive”.
With COc1cc(Br)cc2cc(S(=O)(=O)c3ccccc3)c(=O)oc12 the Potency was “inactive”.
With COc1ccc(NC(=O)CCCN2C(=O)CCn3nc(-c4cn(C)c5ccccc45)cc32)cc1OC the Potency was “inactive”.
With CCSc1nc(-c2ccc(OC)cc2)cc(-c2ccc(OC)cc2)c1C#N the Potency was “inactive”.
O=C(Nc1ccccc1Cl)N1CCC(CN2CCCCC2)CC1 was tested, and the Potency was “inactive”.
With Cc1nn(-c2ccccn2)c2c1C(c1ccncc1)C1=C(CC(C)(C)CC1=O)N2 (stereo unspecified) the Potency was “inactive”.
For FC(F)(F)C1CCCN(c2nsc3ccccc23)C1 (stereo unspecified), the Potency was 1.12 µM (active).
CCn1c2ccccc2c2cc(NC(=S)N3CCOCC3)ccc21 was tested, and the activity, negative = inhibition was 7.32% [at 12.7 µM].
CCC(=O)N1CCc2cc(S(=O)(=O)NC(C(=O)Nc3ccc(C(C)=O)cc3)C(C)C)ccc21 (stereo unspecified) was tested, and the Potency was “inactive”.
In the case of NS(=O)(=O)c1ccc2nc(NC(=O)C3=COCCO3)sc2c1, the Potency is reported as “inactive”.
For Cc1ccc2[nH]cc(CCCN3C(=O)c4ccccc4C3=O)c2c1, the Potency was 44.7 µM (active).
For Cc1[nH]n(-c2ccccc2)c(=O)c1N=Nc1ccccc1C(=O)N1CCCCC1, the Potency was “inactive”.
O=c1ccnc(Nc2ccc(Cl)cc2)[nH]1 was tested, and the Potency was “inactive”.
In the case of COc1ccc(C(=O)NCc2nnc(SCCOc3ccccc3)n2C)cc1, the activity, negative = inhibition is reported as 13.9% [at 12.7 µM].
In the case of Cc1ccc(-c2c3c(=O)n(C)c(=O)n(C)c3cn2-c2ccccc2O)cc1, the Potency is reported as 31.6 µM (active).
With CCOC(=O)c1c(NC(=O)CCC(=O)NCc2ccco2)sc2c1CCCC2 the Potency was “inactive”.
Nc1ccccc1Sc1ccc(C(F)(F)F)cc1[N+](=O)[O-] was tested, and the Potency was 39.8 µM (active).
With COc1ccc(CC(=O)NC2CCSc3ccccc32)cc1OC (stereo unspecified) the Potency was “inactive”.
O=C(NCCN1CCOCC1)c1ccc2c(c1)ncn2C1CCCC1 gave an activity, negative = inhibition of -47.7% [at 102 µM].
In the case of Cc1cccn2c(=O)c(/C=C3\SC(=S)N(CC(C)C)C3=O)c(NCCCOC(C)C)nc12, the Potency is reported as “inactive”.
With COC(=O)c1scc(-c2ccc(C)cc2)c1S(=O)(=O)Nc1cc(Cl)c(OC)cc1OC the Potency was “inactive”.
With CCOc1ccc(NC(=O)CN(C)C(=O)c2cccc(S(=O)(=O)N3CCCC3)c2)cc1OCC the Potency was “inactive”.
With Cc1ccc(CN2CCCn3nc(C(=O)NCc4ccccc4Cl)cc3C2=O)cc1 the Potency was “inactive”.
With COC(=O)N/N=C/c1cn(CCCOc2ccc(C)cc2)c2ccccc12 the Potency was “inactive”.
With O=C(CSc1nnc(-c2ccco2)o1)NCC(=O)c1ccccc1 the Potency was “inactive”.
For O=C1Cc2cc(S(=O)(=O)Nc3ccc(OC(F)(F)F)cc3)cc3c2N1CCC3, the Potency was “inactive”.
With Cc1ccc(C(=O)/C=C/c2c(C)nn(-c3ccccc3)c2Cl)cc1 the Potency was “inactive”.
For Cc1ccc2nc(-c3cccnc3)c(NC3CCCC3)n2c1, the Potency was “inactive”.
With CC1CCN(C(=O)Cn2c(=O)n(-c3ccc(Cl)cc3)c(=O)c3c4c(sc32)CCC4)CC1 the Potency was “inactive”.
COc1ccc(N2C(=O)C3CCCN3C2c2cccs2)cc1 (stereo unspecified) showed an activity, negative = inhibition of 14.2% [at 102 µM].
With Cc1noc(/C=C/c2ccco2)c1S(=O)(=O)N1CCC(C(=O)Nc2ccc(Cl)cn2)CC1 the Potency was “inactive”.
For CCN(CC)S(=O)(=O)c1ccc2[nH]c(=O)cc(C(=O)N(C)C3CCS(=O)(=O)C3)c2c1 (stereo unspecified), the Potency was “inactive”.
Fc1ccc(Nc2nnns2)cc1 was tested, and the Potency was 10 µM (active).
In the case of CN(C)CCCNC(=S)NCc1ccc(Cl)cc1, the Potency is reported as “inactive”.
In the case of Cc1cc(NC(=O)CSc2nnc(Nc3ccccc3F)s2)no1, the Potency is reported as “inactive”.
With O=C(N=C1SC2CS(=O)(=O)CC2N1c1cc(Cl)ccc1Cl)C1CC1 (stereo unspecified) the Potency was “inactive”.
With CC(=O)NC(=S)Nc1ccc(NC(=O)c2cccnc2)cc1 the Potency was “inactive”.
With COc1ccc(N2CCN(C(=S)Nc3ccc(S(N)(=O)=O)cc3)CC2)cc1 the Potency was 8.91 µM (active).
In the case of CC(=O)Nc1ccc(S(=O)(=O)N2CCCC2C(=O)O)cc1 (stereo unspecified), the Potency is reported as “inactive”.
In the case of COCCCNC(=S)NCCNc1nc2cc(C)c(C)cc2cc1C#N, the Potency is reported as “inactive”.
With CCCCCn1c(CCCNC(=O)c2ccccc2OC)nc2ccccc21 the Potency was “inactive”.
Molecule COc1c(C)cccc1C(=O)Nc1cc(Cl)ccc1N1CCOCC1 has an activity, negative = inhibition of -5.78% [at 12.7 µM].
For O=C(c1ccccc1)c1ccc(OCC(O)CN2CCCC2)cc1 (stereo unspecified), the Potency was “inactive”.
In the case of COC(=O)c1ccccc1NC(=O)CSc1ccccn1, the Potency is reported as “inactive”.
In the case of NC(=O)Cc1ccc2c(c1)[nH]c1ccccc12, the Potency is reported as “inactive”.
Cc1[nH]n(C(N)=S)c(=O)c1N=Nc1ccc(Cl)cc1Cl was tested, and the Potency was 44.7 µM (active).
In the case of COc1cc(OC)c(N2CC(C(=O)Nc3cc(Cl)ccc3N3CCOCC3)CC2=O)cc1Cl (stereo unspecified), the Potency is reported as “inactive”.
In the case of Cc1ccc(CSc2oc(-c3cccs3)nc2S(=O)(=O)c2ccc(C)cc2)cc1, the Potency is reported as “inactive”.
With CN(C)C(CNC(=O)c1ccc(OCc2cn3ccccc3n2)cc1)c1ccco1 (stereo unspecified) the Potency was “inactive”.
In the case of Cn1c(C(=O)Nc2cccc(C(F)(F)F)c2)cc2c(=O)n3ccccc3nc21, the Potency is reported as “inactive”.
In the case of Cc1cccc(NC(=O)c2ccc3nc(C(C)C)oc3c2)c1C, the Potency is reported as “inactive”.
In the case of COc1cc(C(=O)Nc2ccc(OCc3cc(=O)n4ccc(C)cc4n3)cc2)cc(OC)c1OC, the Potency is reported as “inactive”.
For Cc1nnc(SCC(=O)NNC(=O)c2ccc(Cl)cc2)n1CC1CCCO1 (stereo unspecified), the Potency was 35.5 µM (active).
With COc1ccc(-c2nc(CS(=O)CC(=O)N3CCc4ccccc4C3)c(C)o2)cc1 (stereo unspecified) the Potency was 28.2 µM (active).
For COc1ccc(CC(=O)NCCc2sc3nc(-c4ccc(OC)cc4)nn3c2C)cc1, the Potency was “inactive”.
With O=C(NCc1ccccc1CN1CCCC1)C1CCN(S(=O)(=O)c2ccc(Cl)cc2)CC1 the Potency was “inactive”.
For CCOC(=O)c1cc(-c2ccc(OC)c(S(=O)(=O)Nc3ccc(OC)cc3OC)c2)on1, the Potency was “inactive”.
Molecule CC(Oc1ccc(Br)cc1)C(=O)NCC(c1ccco1)N1CCCCC1 (stereo unspecified) has an activity, negative = inhibition of -6.2% [at 102 µM].
With Cc1ccccc1-c1nc2scc(CCNC(=O)C(=O)Nc3ccc(F)cc3F)n2n1 the Potency was “inactive”.
For Cc1cc2oc(C(=O)N(Cc3ccc(Cl)cc3)Cc3ccco3)c(C)c2cc1Cl, the Potency was “inactive”.
With COc1ccc(CN2CCN(C(=O)c3cc(C4CC4)nn3-c3ccccc3)CC2)cc1F the Potency was “inactive”.
In the case of CCc1ccc(Nc2nnc(SCC(=O)c3ccc4c(c3)NC(=O)CO4)s2)cc1, the Potency is reported as 15.8 µM (active).
For COc1ccc(Nc2nc(-c3ccccc3)cs2)cc1, the Potency was 12.6 µM (active).
For CCc1ccccc1N(C)C(=O)C1CCCN(c2ncnc3onc(-c4ccc(F)cc4)c23)C1 (stereo unspecified), the Potency was “inactive”.
For CCCc1cc(=O)oc2cc(OCC(=O)Nc3ccc(CN4CCOCC4)cc3)c(Cl)cc12, the activity, negative = inhibition was 3.1% [at 0.501 µM].
